Laboratory results from PubChem BioAssay.
Activity calls are given as the source filed them.

Assay: PSAC antagonists in infected red cells, primary screen, cell-based, P. falciparum Indochina, OD700, 18 h (AID 1157)
Details: P. falciparum Indochina infected erythrocytes, osmotic lysis OD700, 18 h; higher = more signal, called active from +8 up or from −8 down

Question: Which z-score does the source give for `O=C1OCC=C[C@H]2OC34C=CCN(c5ccc6ccccc6c5)C(=O)[C@H]3N(CCCCCCO)C(=O)[C@@H]4[C@@H]12` (some centres not stated) here?
Answer: The z-score was 0.525 (inactive).

Question: Which z-score does the source give for `[N-]=[N+]=Nc1ccccc1C[C@]1(C(N)=O)N=C(c2ccc(OCCCO)cc2)O[C@H]1c1ccccc1` here?
Answer: Its z-score is 0.936 (inactive).

Question: For `O=C1OCCC/C=C\[C@H]2OC34C=CCN(Cn5nnc6ccccc65)C(=O)[C@H]3N(CCO)C(=O)[C@@H]4C12` (some centres not stated), which z-score is on record?
Answer: The z-score was 0.335 (inactive).

Question: With `COc1cc2c(cc1OC)CN(C(=O)[C@H]1[C@@H]3C(=O)O[C@@H](c4ccccc4)[C@@H](c4ccccc4)N3[C@@H](c3ccc(O)cc3)[C@]13C(=O)Nc1ccc(C#CC4=CCCCC4)cc13)CC2` as the molecule, how does the z-score read?
Answer: Its z-score is 0.736 (inactive).

Question: For `Cc1ccc(S[C@]2(C(=O)NCC(C)C)CC(=O)N(Cc3cc(C(F)(F)F)cc(C(F)(F)F)c3)[C@@H]2c2ccc(CO)cc2I)cc1`, which z-score is on record?
Answer: The z-score was 0.278 (inactive).

Question: With `CCCC[C@@H]1C[C@H]1[C@@H](NC(=O)c1ccco1)c1ccc(C(=O)OC)cc1` as the molecule, how does the z-score read?
Answer: The z-score was 0.323 (inactive).

Question: With `O=C1O[C@H](c2ccccc2)[C@H](c2ccccc2)N2[C@H]1[C@@H](C(=O)O)[C@]1(C(=O)Nc3ccc(C#CC4=CCCCC4)cc31)[C@H]2c1ccccc1OCCO` as the molecule, how does the z-score read?
Answer: The z-score was -1.92 (inactive).

Question: With `CC(=O)N1Cc2ccccc2C[C@@]2(COC(c3ccc(OCCCO)cc3)=N2)C1=O` as the molecule, how does the z-score read?
Answer: Its z-score is 1.7 (inactive).

Assay: modulators of S6 phosphorylation in cells, primary screen, cell-based, A549, cytoblot, luminescence, serum-stimulated (AID 1158);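 note: serum-stimulated A549 lung adenocarcinoma cells; signal is phosphorylated S6 detected by cytoblot immunostaining with HRP secondary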
Details: A549 phospho-S6 cytoblot, 5 h, higher = more signal

Question: For `C[N+](C)(C)CCCCNC(=O)[C@H]1C[C@H]2C(=O)N[C@@H](Cc3ccccc3)C(=O)N2[C@H]1c1ccc(O)cc1`, which z-score is on record?
Answer: The z-score was 0.149.

Question: With `[N-]=[N+]=NCc1ccccc1C[C@]1(C(=O)N2CCOCC2)N=C(c2ccc(OCCCO)cc2)O[C@H]1c1ccccc1N=[N+]=[N-]` as the molecule, how does the z-score read?
Answer: The z-score was 1.73.

Question: For `CC(=O)NCCCC[C@@H]1NC(=O)[C@@H]2C[C@H](C(=O)NCCCCN(C)C)[C@H](c3cccc(OCCO)c3)N2C1=O`, which z-score is on record?
Answer: Its z-score is -0.326.

Question: With `COc1ccc(C(O)C2C=CC3C(=O)N(c4ccccc4)C(=O)C3N2Nc2ccc(C(C)C)cc2)cc1OCc1ccccc1` (configuration not stated) as the molecule, how does the z-score read?
Answer: Its z-score is -0.951.

Question: For `[N-]=[N+]=Nc1ccccc1[C@H]1OC(c2ccc(OCCCO)cc2)=N[C@@]1(Cc1ccccc1)C(=O)O`, which z-score is on record?
Answer: Its z-score is -0.259.

Question: With `O=C(NCc1ccccc1)[C@@]1(Cc2ccccc2)N=C(c2ccc(OCCCO)cc2)O[C@H]1c1ccccc1` as the molecule, how does the z-score read?
Answer: The z-score was -0.0312.

Question: With `CCOC1=C2C(CN(S(=O)(=O)c3ccc(C)cc3)C2c2ccc(C)cc2)C2C(=O)N(c3ccccc3)C(=O)C2C1` (configuration not stated) as the molecule, how does the z-score read?
Answer: Its z-score is -0.258.

Question: With `CCOC(=O)C[C@H]1[C@H](OC(=O)c2ccc(C(=O)c3ccccc3)cc2)[C@@H](NC(=O)c2ccc(-c3ccccc3)cc2)c2cc(OCCCO)ccc2N1C(=O)c1ccccc1` as the molecule, how does the z-score read?
Answer: The z-score was 0.0156.

Question: Which z-score does the source give for `COCCOC(=O)N1C(=O)[C@@]2(c3cc(C#Cc4ccc(OC)cc4)ccc31)[C@H](c1ccc(O)cc1)N1[C@H](c3ccccc3)[C@H](c3ccccc3)OC(=O)[C@H]1[C@@H]2C(=O)NC[C@H](O)c1ccccc1` here?
Answer: Its z-score is 0.264.

Question: For `COc1ccc(C(=O)O[C@H]2CC[C@]3(C)C4=C(CCC3C2(C)C)[C@]2(C)CC[C@H]([C@H](C)CCCC(C)C)[C@@]2(C)CC4)cc1` (some centres not stated), which z-score is on record?
Answer: Its z-score is 1.86.

Question: Which z-score does the source give for `COc1ccc(C(=O)Nc2ccc(CN3C(=O)[C@@]4(O[C@@H](CCn5cc([C@H](O)c6ccccc6)nn5)[C@H]([Si](C)(C)c5ccc(OC)cc5)[C@H]4C)c4ccccc43)cc2)cc1` here?
Answer: Its z-score is 0.134.

Question: With `O=C1c2ccccc2[C@@]2(Cc3ccccc3N(CCN3CCOCC3)C2=O)[C@H](c2ccc(CO)cc2)N1Cc1ccccc1` as the molecule, how does the z-score read?
Answer: The z-score was 0.215.

Question: With `CC[C@@H]1C=C(C(=O)O)[C@H](c2ccco2)N1S(=O)(=O)c1ccc(C)cc1` as the molecule, how does the z-score read?
Answer: Its z-score is 0.123.

Question: With `O=C1OCCC/C=C\[C@H]2OC34C=CCN(CCN5CCOCC5)C(=O)[C@H]3N(CCCO)C(=O)[C@@H]4C12` (some centres not stated) as the molecule, how does the z-score read?
Answer: The z-score was -0.181.

Question: Which z-score does the source give for `COC(=O)[C@@]1(Cc2ccccc2)[C@H]2c3cc(C(=O)N4CCCC4)n(Cc4nc5ccccc5[nH]4)c3C[C@H]2CN1C(=O)c1ccccc1` here?
Answer: Its z-score is -0.25.

Question: Which z-score does the source give for `CC(C)c1ccc(NN2C(C(O)C(c3ccccc3)c3ccccc3)C=CC3C(=O)N(c4ccccc4)C(=O)C32)cc1` (configuration not stated) here?
Answer: The z-score was -0.582.

Question: For `C#CCN(Cc1ccccc1Br)C(/C=C/c1ccccc1)CO` (configuration not stated), which z-score is on record?
Answer: Its z-score is -0.188.

Question: With `O=C1C2C=CC(C(O)c3c(F)cccc3Cl)N(Nc3ccccc3)C2C(=O)N1c1ccccc1` (configuration not stated) as the molecule, how does the z-score read?
Answer: The z-score was -0.458.

Question: For `NC(=O)[C@@H]1[C@H]2C(=O)O[C@H](c3ccccc3)[C@H](c3ccccc3)N2[C@H](c2ccc(O)cc2)[C@@]12C(=O)Nc1ccc(C#CC3(O)CCCCCC3)cc12`, which z-score is on record?
Answer: Its z-score is -0.231.
